In PubChem BioAssay AID1159580 (chemical genetic matrix, 2015):
Hit rate of the full screen: of about 5,500 compounds, about 2,000 (36%) were called active. Inconclusive results (about 18%) are left out. Cut-off read from the data, not from the text of the source: active = normalized growth mostly below about 0.91 (no sharp cut-off); inconclusive = no clear call, values can overlap the other calls; inactive = mostly above about 0.92. The list shows a part of the results.

Assay: chemical genetic growth profiling, strain panel (AID 1159580);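 note: tested at 20 µM; growth read once vehicle control cultures reached saturation at 30 °C; 1 = growth at the plate median or of vehicle wells; lower values mean less growth of the strain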
Details: S. cerevisiae deletion strains, growth OD
[1] = locus YDL101C, strain DUN1, active compounds read low
[2] = locus YHR030C, strain SLT2, active compounds read low
[3] = locus YDR150W, strain NUM1, active compounds read low
[4] = locus YGR078C, strain PAC10, active compounds read low
[5] = locus YNL153C, strain GIM3, active compounds read low
[6] = locus YNL322C, strain KRE1, active compounds read low
[7] = locus YPL055C, strain LGE1, active compounds read low
[8] = locus YPL241C, strain CIN2, active compounds read low

Measured: normalized growth

CCc1cc2c(cc1-c1csc(C/C(N)=N\O)n1)C(C)(C)CCC2(C)C
active: locus YER123W, strain YCK3, active compounds read low 0.568 | locus YER133W, strain GLC7, active compounds read low 0.712 | locus YGR052W, strain FMP48, active compounds read low 0.567 | [2] 0.499 | locus YJR066W, strain TOR1 (second series), active compounds read low 0.601 | locus YKL048C, strain ELM1, active compounds read low 0.721 | locus YKL101W, strain HSL1, active compounds read low 0.701 | locus YLR113W, strain HOG1, active compounds read low 0.369 | locus YML070W, strain DAK1, active compounds read low 0.618 | locus YNL183C, strain NPR1, active compounds read low 0.553 | locus YOR231W, strain MKK1, active compounds read low 0.525 | locus YPL031C, strain PHO85, active compounds read low 0.639 | locus YPL153C, strain RAD53, active compounds read low 0.552 | locus YPL256C, strain CLN2, active compounds read low 0.546
inactive: locus YAR019C, strain CDC15, active compounds read low 0.985 | locus YBL105C, strain PKC1, active compounds read low 0.974 | locus YBR135W, strain CKS1, active compounds read low 0.969 | locus YBR136W, strain MEC1, active compounds read low 0.981 | locus YBR160W, strain CDC28, active compounds read low 0.986 | locus YDL017W, strain CDC7, active compounds read low 0.978 | locus YDL028C, strain MPS1, active compounds read low 0.985 | [1] 0.979 | locus YDL108W, strain KIN28, active compounds read low 0.968 | locus YDL132W, strain cdc53, active compounds read low 0.965 | locus YDL214C, strain PRR2, active compounds read low 0.757 | locus YDR052C, strain DBF4, active compounds read low 0.974 | locus YDR054C, strain cdc34, active compounds read low 0.97 | locus YDR226W, strain ADK1, active compounds read low 0.976 | locus YDR477W, strain SNF1, active compounds read low 0.75 | locus YFL009W, strain cdc4, active compounds read low 0.967 | locus YFL029C, strain CAK1, active compounds read low 0.974 | locus YFR003C, strain YPI1, active compounds read low 0.974 | locus YFR019W, strain FAB1, active compounds read low 0.819 | locus YFR028C, strain CDC14, active compounds read low 0.973 | locus YGR040W, strain KSS1, active compounds read low 0.749 | locus YGR092W, strain DBF2, active compounds read low 0.722 | locus YHR079C, strain IRE1, active compounds read low 0.525 | locus YHR082C, strain KSP1, active compounds read low 0.647 | locus YHR205W, strain SCH9, active compounds read low 0.77 | locus YIL147C, strain SLN1, active compounds read low 0.981 | locus YJL095W, strain BCK1, active compounds read low 0.532 | locus YJL128C, strain PBS2, active compounds read low 0.962 | locus YJL157C, strain FAR1, active compounds read low 0.779 | locus YJR016C, strain ILV3, active compounds read low 0.965 | locus YJR066W, strain TOR1, active compounds read low 0.666 | locus YKL067W, strain YNK1, active compounds read low 0.755 | locus YKL193C, strain SDS22, active compounds read low 0.973 | locus YKL203C, strain TOR2, active compounds read low 0.764 | locus YLR133W, strain CKI1, active compounds read low 0.813 | locus YLR403W, strain SFP1, active compounds read low 0.784 | locus YMR001C, strain CDC5, active compounds read low 0.969 | locus YMR205C, strain PFK2 (second series), active compounds read low 0.78 | locus YMR277W, strain FCP1, active compounds read low 0.963 | locus YNL006W, strain LST8, active compounds read low 0.977 | locus YNL020C, strain ARK1, active compounds read low 0.788 | locus YNL161W, strain CBK1, active compounds read low 0.977 | locus YNL207W, strain RIO2, active compounds read low 0.964 | locus YNL222W, strain SSU72, active compounds read low 0.972 | locus YNL307C, strain MCK1 (second series), active compounds read low 0.797 | locus YOL078W, strain AVO1, active compounds read low 0.969 | locus YOL136C, strain PFK27, active compounds read low 0.738 | locus YOR061W, strain CKA2, active compounds read low 0.788 | locus YOR119C, strain RIO1, active compounds read low 0.78 | locus YOR329C, strain SCD5, active compounds read low 0.981 | locus YPL204W, strain HRR25, active compounds read low 0.759 | locus YPL209C, strain IPL1, active compounds read low 0.976 | locus YPR025C, strain CCL1, active compounds read low 0.978 | locus YPR106W, strain ISR1, active compounds read low 0.976 | locus YPR111W, strain DBF20, active compounds read low 0.966 | strain NNK1, active compounds read low 0.947 | strain TSCII, active compounds read low 0.975

c1ccc2c(N3CCNCC3)cccc2c1
inactive: locus YAL040C, strain CLN3, active compounds read low 1.03 | locus YCL061C, strain MRC1 (second series), active compounds read low 1 | [3] 0.994 | locus YDR363W, strain ESC2, active compounds read low 0.999 | locus YER002W, strain NOP16, active compounds read low 1.01 | [4] 0.993 | locus YGR229C, strain SMI1, active compounds read low 1.02 | locus YMR307W, strain GAS1, active compounds read low 0.99 | [5] 0.991 | locus YNL175C, strain NOP13, active compounds read low 1.01 | locus YNL197C, strain WHI3, active compounds read low 0.997 | locus YNL224C, strain SQS1, active compounds read low 1.01 | [6] 1.01 | locus YOR083W, strain WHI5 (second series), active compounds read low 1 | [7] 1.02 | [8] 1

COc1ccccc1N1CCN(Cc2ccc(F)cc2)CC1
inactive: locus YAL013W, strain DEP1, active compounds read low 1.02 | locus YBR229C, strain ROT2, active compounds read low 0.993 | locus YCL061C, strain MRC1, active compounds read low 1 | [1] 0.992 | [3] 1.02 | locus YEL061C, strain CIN8, active compounds read low 1.01 | [4] 1.01 | [2] 1.06 | locus YHR087W, strain rtc3, active compounds read low 1.01 | locus YJL187C, strain SWE1, active compounds read low 1.02 | locus YJR043C, strain POL32, active compounds read low 1.01 | locus YJR075W, strain HOC1, active compounds read low 0.983 | locus YKL190W, strain CNB1, active compounds read low 1.02 | locus YLR039C, strain RIC1, active compounds read low 0.987 | locus YLR058C, strain SHM2 (second series), active compounds read low 1.02 | locus YLR085C, strain ARP6, active compounds read low 1.04 | locus YLR262C, strain YPT6, active compounds read low 1.01 | locus YML094W, strain GIM5, active compounds read low 1 | locus YMR219W, strain ESC1, active compounds read low 1.01 | locus YMR263W, strain SAP30, active compounds read low 1.01 | locus YNL128W, strain TEP1, active compounds read low 1.02 | [5] 0.997 | locus YNL298W, strain CLA4 (second series), active compounds read low 1.05 | [6] 1 | locus YNR030W, strain Alg12, active compounds read low 1.04 | [7] 1 | [8] 0.998 | locus YPR135W, strain CTF4, active compounds read low 1
